Bioassay records as filed in PubChem.
Wnt bcat act: Wnt/beta-catenin pathway activators, primary screen, cell-based, plate reader, single point; Wnt/beta-catenin reporter cell assay, activator; activation, % at 9.35 µM; hit rate 1.2% among 300,000; in the data active means activation above about 30%, passing the limit was not always enough;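 further: 0% = neutral control wells and 100% = positive control wells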
ssDAF-12 act: S. stercoralis DAF-12 nuclear receptor activators, primary screen, cell-based, luminescence, HEK293, GRIP1 co-expression, lit1-tk-luc. Nuclear hormone receptor DAF-12 (Strongyloides stercoralis). HEK293 ssDAF-12/GRIP1 lit1-tk-luc reporter; % of 3 µM dafachronic acid response. activation, % at 6.8 µM. hit rate 1% among 370,000;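 active means activation above the mean over all tested compounds plus 3 SD, cut at about 0.9% in these data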;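 further: 0% = DMSO-only wells and 100% = 3 µM delta7-dafachronic acid wells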
esBAF inh: Bmi1 luciferase reporter increase in mESCs, primary screen, esBAF inhibitor project, mouse ES cells, Bmi1 luciferase knock-in, single point | reporter increase, % at 12.5 µM | 24 h; 100% = twice the neutral-well signal | hit rate 2% among 350,000; in the data active means activation above about 40%;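 further: 0% = median of the plate's neutral control wells and 100% = double that signal; a rise in the Bmi1 reporter signal indicates esBAF inhibition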
DAX1 inh: DAX1 (NR0B1) inhibitors on StAR promoter, primary screen, cell-based, luminescence, SF-1 (NR5A1), full-length DAX-1; hit rate 1.1% among 370,000; HEK293T StAR-luciferase reporter, SF-1/DAX-1 repression relief; AID 652010, 2013; inhibition, % at 6.8 µM;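 active means inhibition above the mean over all tested compounds plus 3 SD, cut at about 3.6% in these data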;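 further: 0% = DAX-1 cells with DMSO and 100% = cells lacking DAX-1 with DMSO; higher inhibition means more luminescence from relief of DAX-1 repression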
hcDAF12 agonist: H. contortus DAF-12 nuclear receptor activators, primary screen, cell-based, luminescence, HEK293, lit1-tk-luc reporter | HEK293 hcDAF-12 lit1-tk-luc reporter; 0% DMSO, 100% Δ7-dafachronic acid | activation, % at 6.8 µM | hit rate 1.4% among 370,000;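 active means activation above the mean of all tested compounds plus 3 SD, cut at about 5.5% in these data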;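 further: 100% = response to 3 µM Δ7-dafachronic acid high control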
hgDAF12 agonist: H. glycines DAF-12 receptor agonists, primary screen, cell-based, luminescence, HEK293, GAL4 fusion, UAS-luciferase; AID 687014, 2013; activation, % at 6.8 µM; Nuclear hormone receptor DAF-12 (Heterodera glycines), GAL4 fusion; HEK293 GAL4-hgDAF12 UAS-luciferase reporter, agonist luminescence; normalized to butyrate control; hit rate 1.8% among 370,000;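 active means activation above a cutoff set at the mean of all screened compounds plus 3 SD, cut at about 10% in these data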;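 further: 0% = DMSO wells and 100% = sodium butyrate wells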
LXRb hcDAF ctr: LXR agonists, Gal4 luciferase reporter, confirmation, counter-screen for hcDAF-12 agonist project, cell-based, luminescence, HEK293, H. contortus campaign | activation, % at 6.8 µM | 3,400 tested, under 10 active | AID 743027, 2013 | HEK293 Gal4-LXR tk-luc reporter, 24 h; normalized: DMSO 0%, positive control 100% | shares compounds with hcDAF12 agonist;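 active means mean percent activation of the reporter above a cutoff set as the average over tested compounds plus their standard deviation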
Target sequence (P55055 whole entry, looked up, the tested form may be a part): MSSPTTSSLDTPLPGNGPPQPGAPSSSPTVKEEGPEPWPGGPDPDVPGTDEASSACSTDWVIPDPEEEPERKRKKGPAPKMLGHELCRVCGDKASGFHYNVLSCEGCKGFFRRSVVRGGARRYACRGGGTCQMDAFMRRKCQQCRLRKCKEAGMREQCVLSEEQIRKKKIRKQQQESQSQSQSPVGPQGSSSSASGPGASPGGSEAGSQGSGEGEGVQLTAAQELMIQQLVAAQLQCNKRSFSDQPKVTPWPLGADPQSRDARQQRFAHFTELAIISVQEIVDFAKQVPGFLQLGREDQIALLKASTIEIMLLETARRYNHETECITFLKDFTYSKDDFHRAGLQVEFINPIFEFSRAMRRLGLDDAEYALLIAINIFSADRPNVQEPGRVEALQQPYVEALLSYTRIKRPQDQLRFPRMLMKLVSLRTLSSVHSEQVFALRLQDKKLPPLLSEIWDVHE
hcDAF12 conf: H. contortus DAF-12 receptor agonists, confirmation, cell-based, luminescence, HEK293, lit1-tk-luc, triplicate | shares compounds with hcDAF12 agonist | HEK293 hcDAF-12 lit1-tk-luc reporter; % of Δ7-dafachronic acid response | activation, % at 6.8 µM | hit rate 61% among 3,400 | AID 743032, 2013;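 active means mean activation across triplicate tests above the threshold derived from the earlier primary screen, cut at about 5.5% in these data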;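 further: 0% = DMSO only wells and 100% = 3 µM Δ7-dafachronic acid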
Starred values were filed as active, the others as inactive; / = not tested or not shown. This is a sample that favours compounds with a hit; in the whole collection about 4.2% have one here.

SMILES	Wnt bcat act	ssDAF-12 act	esBAF inh	DAX1 inh	hcDAF12 agonist	hgDAF12 agonist	LXRb hcDAF ctr	hcDAF12 conf
N#Cc1c(NC(=O)c2ccccc2)sc2c1CCCCC2	/	1.0*	-26	3	7.0*	13*	1	5.9*
COCC(=O)N(C)C[C@H]1Oc2cc(C#CC(C)(C)O)ccc2S(=O)(=O)N([C@H](C)CO)C[C@H]1C	/	/	3	/	/	/	/	/
CC(C)(C)[S@@](=O)N1Cc2cc(C(=O)N3CCCCC3)nc(-c3cccc(-c4ccc(C#N)cc4)c3)c2[C@H]1CCO	/	/	-3	/	/	/	/	/
O=C1c2cccc3cccc(c23)C(=O)N1CCc1ccccc1	7	2.1*	/	2	14*	8	1	9.4*
O=C(CCSc1nc2ccccc2o1)N1CCOCC1	3	0	32	0	7.1*	1	0	3
O=c1cc(/C=C/c2ccccc2)oc2ccccc12	/	1.6*	59*	3.7*	6.9*	12*	1	9.4*
Cc1ccc(-c2cc(-c3ccccc3)no2)cc1	24	1.8*	12	3.7*	14*	14*	2	14*
O=C(Cn1cncn1)NCc1cccc(OC(F)F)c1	-3	-1	/	0	6.8*	-1	0	2
CCN1CCCC1CNC(=O)c1cc2ccc(OC)cc2[nH]1 (stereo not given)	-2	0	-2	1	6.6*	3	0	2
Cc1ccc(N(CC(=O)Nc2ccccc2-c2ccccc2)S(=O)(=O)c2ccccc2)c(C)c1	-9	-2	/	0	6.6*	2	0	2
Clc1ccc(/C=N/NC2=Nc3cccc4cccc2c34)cc1	/	0	/	1	6.7*	7	1	10*
Nc1cccc(-c2nc3ccccc3[nH]2)c1	/	-1	62*	2	8.0*	8	0	5
O=C(Nc1ccc(Cl)cn1)c1ccc2ccccc2n1	/	1.4*	10	0	7.8*	7	1	17*
Cc1ccnc(Nc2nc(-c3ccc(O)c(O)c3)cs2)c1	8	0	17	0	4	5	/	/
O=C(Nc1nc(-c2ccc(Cl)cc2)cs1)C1=COCCO1	-2	-1	/	2	1	5	/	/
O=C(CSc1nc2sc3c(c2c(=O)n1-c1ccc(Cl)cc1)CCC3)Nc1ccc(C(=O)O)cc1	/	-1	/	1	7.9*	0	0	2
Cc1noc(C)c1NC(=O)Nc1ccc2c(c1)C(=O)N([C@@H](C)CO)C[C@H](C)[C@H](CN(C)S(=O)(=O)c1cn(C)cn1)O2	/	/	-2	/	/	/	/	/
CC(=O)Nc1ccc(C=NNc2nnc(NN=Cc3ccc(NC(C)=O)cc3)c3ccccc23)cc1	-1	-1	/	0	0	1	/	/
CC(=O)Nc1cccc(NC(=O)c2oc3ccccc3c2C)c1	/	-1	/	0	3	7	/	/
COc1cccc(CSc2nnc(-c3ccc(F)cc3)o2)c1	/	0	-2	0	0	-1	/	/
CCN1C(=O)C2(Nc3ccccc3-c3nc4ccccc4n32)c2cc(OC)ccc21 (stereo not given)	/	-1	5	-1	-3	-2	/	/
CCn1c(/C=N/Nc2ccc(C(=O)O)cc2)nc2ccccc21	0	-1	/	0	1	-1	/	/
O=C(O)c1cccc(COc2cccc3ccccc23)c1	26	1.3*	/	3	9.1*	13*	2	9.4*
CC1CCCC(C)N1C(=O)c1cc(-c2ccc3c(c2)OCO3)on1 (stereo not given)	1	0	56*	2	6.6*	11*	1	5
N=c1scc(-c2ccccc2)n1/N=C/c1ccco1	/	1.4*	/	2	6.8*	11*	1	4
SMILES	Wnt bcat act	ssDAF-12 act	esBAF inh	DAX1 inh	hcDAF12 agonist	hgDAF12 agonist	LXRb hcDAF ctr	hcDAF12 conf
COC(=O)c1ccc2nc(-c3ccc(C)cc3)c(Cc3ccsc3)n2c1	13	-1	19	1	0	9	/	/
OCCC1CN(Cc2ccccc2O)CCN1CCCc1ccccc1 (stereo not given)	16	-1	-5	0	7.8*	0	0	1
CC(=O)N1[C@H](C(=O)NCc2ccc(F)cc2)[C@@H](CO)[C@@H]2Cn3c(cccc3=O)[C@@H]21	/	/	-2	/	/	/	/	/
COc1ccc(NC(=O)Nc2nnc(-c3ccco3)s2)cc1	53*	1.2*	30	2	8.3*	12*	1	9.0*
O=C(Cc1ccccc1F)Nc1nc(-c2cccnc2)cs1	/	-1	/	0	-1	2	/	/
C[C@H]1CCCCO[C@@H](CN(C)S(=O)(=O)c2cn(C)cn2)[C@@H](C)CN([C@@H](C)CO)C(=O)c2cc(NC(=O)CCC(F)(F)F)ccc2O1	/	/	-1	/	/	/	/	/
C[C@@H]1CN([C@@H](C)CO)C(=O)c2cc(NC(=O)Cc3ccccc3)ccc2O[C@@H](C)CCCCO[C@H]1CN(C)C(=O)c1ccncc1	/	/	4	/	/	/	/	/
CCCN(C)C[C@@H]1OCCCC[C@H](C)Oc2ccc(NC(=O)CCC(F)(F)F)cc2C(=O)N([C@H](C)CO)C[C@@H]1C	/	/	-5	/	/	/	/	/
CCOC(=O)N1CCN(S(=O)(=O)c2ccc(C(=O)N(CCN(C)C)c3nc4ccc(Cl)cc4s3)cc2)CC1	4	-1	15	3	3	1	/	/
CC(c1cc(F)ccc1O)c1c[nH]c2ccccc12 (stereo not given)	/	0	/	0	6.7*	2	0	6
Cc1cc(C(=O)N/N=C/c2c[nH]c3ccccc23)cs1	-3	1	/	0	4	8	/	/
O=C(c1ccc(Cl)cc1)N1CCCCC(Sc2nnc(-c3ccc4c(c3)OCO4)o2)C1=O (stereo not given)	-4	1	-69	4.2*	6.9*	10*	0	2
Nc1ccccc1C(=O)N1O[C@@H]2C=C[C@H]1C2	-2	0	6	0	2	3	/	/
Nc1cccc2c1C(=O)N(CCOc1ccccc1F)C2=O	24	1.9*	4	3	18*	11*	2	18*
NC(=O)C1CC(=O)N(c2ccc(OCc3ccccc3Cl)cc2)C1 (stereo not given)	0	0	/	0	7.3*	6	0	0
COc1cccc(C(=O)/C=C/Nc2ccc(S(=O)(=O)Nc3onc(C)c3C)cc2)c1	0	0	/	3	13*	9	0	2
